# Akt phos inh – Akt phosphorylation inhibition. hit rate 0.32% among 360,000. Neuro2A IGF-stimulated pAkt S473 HTRF, 20 min; hits give low values. activity change, % for hits at 50 µM; in the data active = activity change below about -80%; inconclusive = mostly about -51% to -80%; also: % is scaled to controls: 0 for no effect and ±100 for the full control effect
#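 Neuro2A cells (4,500/well, DMEM with 0.5% FBS) were treated with compound at a single 50 µM final concentration, stimulated with 6 nM IGF for 20 min at 37 °C, and lysed. Phospho-Akt Ser473 was read by HTRF as 665/615 ratio ×10^4.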
# RXFP1 antagonist – RXFP1 (human) relaxin receptor antagonism; Q9HBX9; HEK293-RXFP1, relaxin-stimulated cAMP HTRF, 30 min; hits give low values; activity change, negative = inhibition, % at 57.5 µM; hit rate 0.59% among 350,000; AID 1259400;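 active = activity change of -60% or lower, but not beyond a set lower limit; inconclusive = change between -60% and -40%, or beyond the set limit; inactive = change above -40%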; also: % is scaled to controls: 0 for no effect and ±100 for the full control effect
# Target sequence (Q9HBX9 whole entry, looked up): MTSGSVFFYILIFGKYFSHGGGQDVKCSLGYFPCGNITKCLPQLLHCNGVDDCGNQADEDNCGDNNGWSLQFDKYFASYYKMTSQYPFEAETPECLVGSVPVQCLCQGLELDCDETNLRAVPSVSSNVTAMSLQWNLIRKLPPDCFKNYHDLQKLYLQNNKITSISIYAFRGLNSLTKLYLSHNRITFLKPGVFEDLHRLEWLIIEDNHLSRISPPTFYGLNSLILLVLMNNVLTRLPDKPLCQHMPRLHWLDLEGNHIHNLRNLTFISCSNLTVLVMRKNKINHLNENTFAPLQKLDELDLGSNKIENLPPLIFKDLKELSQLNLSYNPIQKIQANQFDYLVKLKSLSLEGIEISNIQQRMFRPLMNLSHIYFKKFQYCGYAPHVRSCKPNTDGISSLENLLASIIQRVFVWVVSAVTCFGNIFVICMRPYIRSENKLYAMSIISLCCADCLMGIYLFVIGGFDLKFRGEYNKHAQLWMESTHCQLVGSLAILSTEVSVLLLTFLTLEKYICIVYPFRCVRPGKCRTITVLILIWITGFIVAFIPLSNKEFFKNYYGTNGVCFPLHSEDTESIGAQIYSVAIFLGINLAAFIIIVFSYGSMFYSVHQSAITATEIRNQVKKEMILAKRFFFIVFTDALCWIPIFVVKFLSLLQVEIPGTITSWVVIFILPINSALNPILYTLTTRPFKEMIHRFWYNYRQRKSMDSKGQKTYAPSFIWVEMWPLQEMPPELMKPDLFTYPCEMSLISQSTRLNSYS
# gsp antag – antagonists of gsp mutant (McCune-Albright syndrome); gsp-mutant cells, cAMP HTRF, 30 min; Potency, µM (titrated, usually from 76.9 µM), for the others: at the highest dose activity change, negative = inhibition, most hits filed as inhibitors; hit rate 0.4% among 340,000; AID 624288; calls by dose curve; cell line not stated here;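 also: intracellular cAMP measured with PDE inhibitor Ro 20-1724 present during compound exposure; potency is read from the fitted curve at half-maximal effect; % is scaled to controls: 0 for no effect and ±100 for the full control effect; nearly all actives have a fitted effect of over 65% in size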
#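 Cells in G418 medium, seeded 16-24 h, 37C; buffer exchange to DPBS + 1 mM CaCl2, 0.5 mM MgCl2, 0.05% BSA; cpds in DMSO + […] (300 uM stock), 30 min 37C; HTRF cAMP detection.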
# ClpP mod – qHTS Assay for Activators of ClpP; ATP-dependent Clp protease proteolytic subunit (Bacillus subtilis (strain 168)), P80244; purified B. subtilis ClpP, FRET peptide cleavage, 20 min; Potency, µM (series often up to 57.5 µM), for the others: at the highest dose activity change, negative = active; hit rate 1.9% among 340,000; active = well fitted falling curve with a large enough effect; inconclusive = small, poorly fitted or top-dose-only effect; inactive = no such curve, though single readings can be large or run the other way; also: potency is read from the fitted curve at half-maximal effect; the source files actives as falling curves though it sought activators and does not explain the sign; nearly all actives have a fitted effect of over 65% in size
#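 Purified B. subtilis ClpP, 10 microg/mL final in Tris/HCl pH8 with KCl, BSA, glycerol and Tween-20, cleaved an Abz/nitrotyrosine-quenched decapeptide. Fluorescence (ex 320, em 430) was read at 0 and 20 min at room temperature. Delta was normalized to 5.8 microM ADEP and DMSO/no-enzyme controls.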
# gsp ag – agonists of gsp mutant (McCune-Albright syndrome); gsp mutant cells, cAMP HTRF, 30 min; hit rate 0.13% among 340,000; Potency, µM (top dose mostly 76.9 µM), without a hit: at the highest dose activation (cAMP increase), usual class: activators; AID 624287; active = well fitted activation curve with a large enough effect; inconclusive = small, poorly fitted or top-dose-only effect, or another doubt; inactive = no such curve, though single readings can be large or run the other way; cell line not stated here;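 also: phosphodiesterase inhibitor Ro 20-1724 added with compounds to block cAMP breakdown; potency is read from the fitted curve at half-maximal effect; nearly all actives have a fitted effect of over 60% in size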
#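 Cells in DMEM/10% FBS with G418 were pretreated with compounds in DMSO plus […] (300 uM stock) for 30 min at 37C. cAMP was measured by HTRF (cAMP-d2 plus anti-cAMP antibody-K) after 30 min at room temperature.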
# RXFP1 agonist – RXFP1 (human) receptor agonism; Q9HBX9; HEK293T-RXFP1 cAMP TR-FRET, 30 min; response scale: percent of porcine relaxin response, buffer zero; Potency, µM (series often up to 57.5 µM), without a hit: top-dose activation, usual class: activators; hit rate 0.3% among 370,000; AID 2676; active = well fitted activation curve with a large enough effect; inconclusive = small, poorly fitted or top-dose-only effect; also: potency is read from the fitted curve at half-maximal effect; % is scaled to controls: 0 for no effect and ±100 for the full control effect; nearly all actives have a fitted effect of over 60% in size
#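 HEK293 cells stably expressing RXFP1, treated 30 min at 37C with compounds plus PDE4 inhibitor Ro 20174; cAMP measured by HTRF TR-FRET. Normalized to buffer and 29 nM porcine relaxin; EC50 by Hill fit.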
# * marks the source's active call; other numbers are inactive results; i = inactive; ? = inconclusive; nt = not tested or not shown; [ ] = dose if it differs, or a comment. In the library only some 2.7% were active in any assay of this set; here they are far more common.
SMILES,Akt phos inh,RXFP1 antagonist,gsp antag,ClpP mod,gsp ag,RXFP1 agonist
CC(NC(=O)CN(c1cccc(C(F)(F)F)c1)S(=O)(=O)c1ccc(Cl)c([N+](=O)[O-])c1)c1ccccc1 (configuration not stated),i,-82*,?,0%,-11%[15.4 µM],-1%
ON=C(CCc1ccccc1)CCc1ccccc1,i,-6,0%,-1%,-5%[15.4 µM],nt
COc1cccc(CNc2ccc3[nH]c(=O)[nH]c3c2)c1OCc1ccccc1Cl,i,-75*,-22%,12%,-3%,-1%
COc1ccc(C(=O)NCC(=O)OCC(=O)c2cccc3ccccc23)cc1,nt,nt,nt,-1%,nt,nt
Cn1c(SCC(=O)Nc2cccc(F)c2)nnc1-c1cccnc1,i,nt,5%,-1%,-7%,-1%
O=C(Cn1cc(C(=O)c2cccs2)c2ccccc21)NC1CCCCC1,i,7,-20%,-4%,?,3%
c1ccc(Nc2nc(NCc3ccco3)nc3nccnc23)cc1,nt,nt,nt,-1%,nt,nt
Cc1ccc(S(=O)(=O)Nc2ccccc2N=Cc2c(F)c(F)c(F)c(F)c2F)cc1,i,-16,-6%,-2%,-17%,nt
CC1CCN(C2(O)C(=O)Nc3ccc(Cl)cc32)CC1 (configuration not stated),i,0,10%,13µM*,-16%[15.4 µM],0%
CC(C)n1ncc2c(C(=O)NCCc3ccc(F)cc3)cc(C3CC3)nc21,i,-10,?,32µM*,13%[15.4 µM],-1%
O=C(NCc1nnc2c(C(F)(F)F)cc(Cl)cn12)c1ccc2c(c1)OCO2,i,4,15%,1%,?,?
CC(C)CN(CCCNC(=O)Cn1ncc2c3ccccc3n(C)c2c1=O)CC(C)C,nt,-5,nt,-16%,nt,0%
Cn1cc(C(=O)c2ccc(Cl)cc2)cc1-c1nc2ccccc2n1C,i,-9,35µM*,-12%,?,2%
CC1=NN(C(N)=S)C(=O)C1N=Nc1c(C)cc(C)cc1C (configuration not stated),i,-1,3%,5%,-40%,0%
COc1ccc(/C=C/c2nnc(NC(=O)COc3ccc(C)cc3)s2)cc1,i,-4,8%,16µM*,0%,6%
CC(=O)CSc1nc(-c2cccs2)c(C#N)c(=O)[nH]1,i,22,-2%,nt,?,14µM*
C=CCNC(=O)/C(C#N)=C/c1ccc2c(c1)OCCO2,i,-13,5%,nt,12%[15.4 µM],0%
N#C/C(=C\c1ccc(Sc2ccc(Cl)cc2)o1)c1nc2ccccc2[nH]1,i,-34,1%,0%,-7%,0%
O=C(Nc1cccc2ccccc12)N1CCN(c2ccc(F)cc2)CC1,?,-16,3%,-25%,?,3%
CC(C)C(=O)Nc1ccc(NC(=S)NC(=O)c2ccccc2F)cc1,i,-16,-18%,32µM*,8%,0%
CN(C)c1ccc(/C=C/c2ccnc3c(O)ccc(O)c23)cc1,nt,nt,nt,-4%,nt,nt
O=C(NN=C1CCCC1)c1[nH]c2ccc(Br)cc2c1-c1ccccc1,i,-28,19%,nt,?,0%
COc1ccc(NC(=O)Cn2nnc(C(=O)NCc3ccccc3Cl)c2N)cc1Cl,nt,4,nt,-1%,nt,-1%
CC(C)NC(=O)c1cccc2c(-c3ccc(F)c(F)c3)coc12,i,nt,nt,-9%,nt,nt
CCOc1ccc(/C=N/NC(=O)c2ccc(O)cc2)cc1CN1CC2CC(C1)c1cccc(=O)n1C2 (configuration not stated),i,nt,40µM*,-4%,nt,2%
SMILES,Akt phos inh,RXFP1 antagonist,gsp antag,ClpP mod,gsp ag,RXFP1 agonist
CCCCCC(NC(=O)C1CCN(C(=O)[C@@H](NS(=O)(=O)c2ccc(C)cc2)C(C)C)CC1)C(=O)O (some centres not stated),i,nt,6%,1%,nt,1%
CC(C)c1[nH]c(=O)c(C#N)c2c1COC(C)(C)C2,i,2,12%,32µM*,10%,1%
CC1(C)CC2CC(C)(CN2C(=O)COC(=O)CNC(=O)c2ccc(Cl)c(Cl)c2)C1 (configuration not stated),i,-3,?,25µM*,-56%,-1%
COc1cc(/C=C2/CCCC(C(=O)C(F)(F)F)=C2O)ccc1O,i,-3,-4%,nt,-7%[15.4 µM],-4%
CCN(Cc1ccccc1)S(=O)(=O)c1ccc2c(c1)NC(=O)CS2,nt,-72*,2%,0%,?,3%
Cc1cccc(Oc2ncnc3onc(C)c23)c1,i,-10,4%,0%,-13%,1%
CCOC(=O)c1nnn(-c2nonc2-n2cccc2)c1-c1cccc([N+](=O)[O-])c1,i,-11,-3%,28µM*,-49%[15.4 µM],2%
CCCCNc1c(-c2cccc(-c3cc(C(C)=O)cs3)c2)nc2cc(C)ccn12,i,nt,32µM*,-9%,22%,-1%
COc1ccc(CN(CCC(c2ccc3c(c2)OCO3)c2ccccc2OC)C(C)=O)cc1 (configuration not stated),nt,-16,nt,-4%,nt,0%
N#CC(c1ccccc1O)N1N=C(c2ccccc2)CC1c1ccccc1 (configuration not stated),i,-1,-6%,-15%,0%,1%
Cc1c(C(=O)/C=C/N(C)C)nnn1-c1ccc(Cl)cc1Cl,i,-64*,-1%,nt,0%[15.4 µM],5%
COCc1ccc(CN2CCCC(C(=O)Nc3ccccc3-c3ccc(OC)cc3)C2)o1 (configuration not stated),i,27,-7%,0%,-29%,-1%
CCOC(=O)c1ccc(Oc2nc(N(C)C)nc(N3CCOCC3)n2)cc1,i,0,50µM*,2%,27%,0%
NS(=O)(=O)c1ccc(NC(=O)CSc2ncnc3ccccc23)cc1,i,-6,-1%,0%,?,?
CC(=O)c1ccc(/C=C/c2nc3ccccc3n2C)o1,i,49,-2%,nt,?,25µM*
CCN(CC)CCCN(Cc1cc2cc(OC)ccc2[nH]c1=O)C(=O)Nc1ccc(F)cc1,i,-5,-7%,28µM*,-2%,-1%
N#Cc1c(-c2cccc(Br)c2)cc(-c2cccnc2)nc1N,i,nt,5%,32µM*,28%,19%
Cc1ccccc1-c1coc2cc(O)ccc2c1=O,i,7,2%,28µM*,-1%,1%

# Bioassay records as filed in PubChem BioAssay.
